The supplement of paper PMC10849652
Targets with a hit are over-represented here; the source holds about 8,800 in all. About 0.5% of all pairs of compound and target were hits. Unmarked numbers belong to inactive results.

Experiments:
Assay in all cases: log2 fold change, soluble protein after heating vs DMSO (PISA); higher = thermal stabilisation; K562 lysate, 10 uM; active = over 0.2 and 3.5 SD of the protein, either way, in both replicates (recomputed)
[1] = compound: CN1CC[C@H](c2c(O)cc(O)c3c(=O)cc(-c4ccccc4Cl)oc23)[C@H](O)C1 [alvocidib]
How it was run: (§1)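 Following dounce homogenisation of K562 pellets in PBS pH 7.4 with 1 mM MgCl2, crude extract at 1 mg/mL protein was incubated for 30 min with 10 μM compound. Aliquots were then heated for 3 min over 48°C-58°C and pooled, NP-40 was added to 0.5% at 4°C, and soluble protein was recovered as the supernatant at 21,000xg for 90 min. Channel-sum-equalised TMTpro 16plex LC-MS/MS quantified this protein. Each value, from duplicates, is a log-two fold change in thermal stability relative to solvent controls.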

[2] = compound: CN1CCc2c(c3ccccc3n2Cc2ccc(C(=O)NO)cc2)C1 [Tubastatin A]
How it was run: as §1

[3] = compound: CNC(=O)C1=CC=CC=C1NC2=NC(=NC=C2Cl)NC3=C(C=C(C=C3)N4CCOCC4)OC
How it was run: as §1

[4] = compound: CNC(=O)c1ccc(Nc2ncc(C(F)(F)F)c(NCc3nccnc3N(C)S(C)(=O)=O)n2)cc1 [defactinib]
How it was run: as §1

[5] = compound: CNc1nc(-c2ccc3c(N)n[nH]c3c2)cc(N2C[C@@H](C(=O)NC3CCCCC3)CC[C@H]2C)n1
How it was run: as §1

[6] = compound: COC(=O)N[C@@H](C)CNc1nccc(-c2cn(C(C)C)nc2-c2cc(Cl)cc(NS(C)(=O)=O)c2F)n1 [encorafenib]
How it was run: as §1

[7] = compound: COC(=O)[C@H](CCSC)NC(=O)C1=C(C=C(C=C1)NC[C@H](CS)N)C2=CC=CC=C2
How it was run: as §1

[8] = compound: COc1cc(Nc2ncc3c(n2)-c2ccc(Cl)cc2C(c2c(F)cccc2OC)=NC3)ccc1C(=O)O [alisertib]
How it was run: as §1

[9] = compound: COc1cc2nc(-c3cc(F)ccc3O)nc(N[C@@H]3CNC[C@H]3C(C)(C)O)c2cc1OC
How it was run: as §1

[10] = compound: CS(=O)(=O)CCNCc1ccc(-c2ccc3ncnc(Nc4ccc(OCc5cccc(F)c5)c(Cl)c4)c3c2)o1 [lapatinib]
How it was run: as §1

[11] = compound: CS(=O)(=O)N1CCN(Cc2cc3nc(-c4cccc5[nH]ncc45)nc(N4CCOCC4)c3s2)CC1 [pictilisib]
How it was run: as §1

[12] = compound: C[C@@H](Oc1cc(-c2cnn(C3CCNCC3)c2)cnc1N)c1c(Cl)ccc(F)c1Cl [crizotinib]
How it was run: as §1

[13] = compound: C[C@H](C1=CC=C(C=C1)C(=O)NC2=C3C=CNC3=NC=C2)N
How it was run: as §1

[14] = compound: C[C@H](Nc1ncnc2nc[nH]c12)c1cc2cccc(Cl)c2c(=O)n1-c1ccccc1 [duvelisib]
How it was run: as §1

[15] = compound: Cc1cc(Nc2cc(CN3CCOCC3)c3nc(C)c(Cc4ccc(Cl)cc4F)n3n2)n[nH]1 [gandotinib]
How it was run: as §1

[16] = compound: Cc1cc(Nc2cc(N3CCN(C)CC3)nc(Sc3ccc(NC(=O)C4CC4)cc3)n2)n[nH]1 [tozasertib]
How it was run: as §1

[17] = compound: Cc1ccc(-n2nc(C(C)(C)C)cc2NC(=O)Nc2ccc(OCCN3CCOCC3)c3ccccc23)cc1 [doramapimod]
How it was run: as §1

[18] = compound: Cc1ccc(NC(=O)c2ccc(CN3CC[C@H](N(C)C)C3)c(C(F)(F)F)c2)cc1Nc1nccc(-c2cncnc2)n1 [bafetinib]
How it was run: as §1

[19] = compound: Cc1cccc(CC(=O)N2CCc3c2ccc(-c2cn(C)c4ncnc(N)c24)c3F)n1
How it was run: as §1

[20] = compound: COc1cc2ncnc(Nc3ccc(F)c(Cl)c3)c2cc1OCCCN1CCOCC1 [gefitinib]
How it was run: as §1

UniProt Q16816, sequence (Q16816 whole entry, looked up): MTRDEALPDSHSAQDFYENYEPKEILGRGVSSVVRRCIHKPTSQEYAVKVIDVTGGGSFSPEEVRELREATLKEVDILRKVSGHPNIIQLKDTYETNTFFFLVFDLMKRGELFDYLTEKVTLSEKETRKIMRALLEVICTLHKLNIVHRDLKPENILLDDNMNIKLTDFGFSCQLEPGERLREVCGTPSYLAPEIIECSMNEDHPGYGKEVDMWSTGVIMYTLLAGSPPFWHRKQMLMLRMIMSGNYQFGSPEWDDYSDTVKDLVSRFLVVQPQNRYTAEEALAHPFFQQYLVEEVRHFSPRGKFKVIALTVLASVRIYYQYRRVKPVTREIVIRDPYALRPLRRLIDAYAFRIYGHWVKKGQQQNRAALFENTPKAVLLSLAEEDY
UniProt Q05397, sequence (Q05397 whole entry, looked up): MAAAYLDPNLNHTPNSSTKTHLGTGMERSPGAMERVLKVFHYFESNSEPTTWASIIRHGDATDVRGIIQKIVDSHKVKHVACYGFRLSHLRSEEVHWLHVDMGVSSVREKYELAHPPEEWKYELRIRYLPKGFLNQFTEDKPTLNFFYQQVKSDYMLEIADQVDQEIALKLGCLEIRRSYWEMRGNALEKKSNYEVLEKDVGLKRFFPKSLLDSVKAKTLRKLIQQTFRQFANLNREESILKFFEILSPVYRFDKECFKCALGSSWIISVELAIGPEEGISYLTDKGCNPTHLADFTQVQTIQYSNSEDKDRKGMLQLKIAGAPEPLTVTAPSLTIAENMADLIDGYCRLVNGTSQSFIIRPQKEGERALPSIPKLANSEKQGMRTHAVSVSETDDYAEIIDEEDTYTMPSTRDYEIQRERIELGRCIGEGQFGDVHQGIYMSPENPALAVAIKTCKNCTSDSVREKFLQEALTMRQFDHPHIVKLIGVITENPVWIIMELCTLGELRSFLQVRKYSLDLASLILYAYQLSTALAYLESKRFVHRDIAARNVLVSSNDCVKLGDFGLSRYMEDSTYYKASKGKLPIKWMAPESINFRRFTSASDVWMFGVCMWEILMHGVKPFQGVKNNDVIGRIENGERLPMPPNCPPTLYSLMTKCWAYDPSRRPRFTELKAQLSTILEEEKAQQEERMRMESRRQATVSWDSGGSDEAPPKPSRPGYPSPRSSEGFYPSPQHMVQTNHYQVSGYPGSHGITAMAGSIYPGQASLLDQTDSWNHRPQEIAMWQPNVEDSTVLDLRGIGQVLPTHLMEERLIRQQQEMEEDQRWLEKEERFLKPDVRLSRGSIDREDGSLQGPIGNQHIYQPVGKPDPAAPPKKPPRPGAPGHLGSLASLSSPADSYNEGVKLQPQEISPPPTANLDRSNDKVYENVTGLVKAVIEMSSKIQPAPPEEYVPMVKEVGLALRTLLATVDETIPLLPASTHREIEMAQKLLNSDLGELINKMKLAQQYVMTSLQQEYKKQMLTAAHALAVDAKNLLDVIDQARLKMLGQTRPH
UniProt Q99755, sequence (Q99755 whole entry, looked up): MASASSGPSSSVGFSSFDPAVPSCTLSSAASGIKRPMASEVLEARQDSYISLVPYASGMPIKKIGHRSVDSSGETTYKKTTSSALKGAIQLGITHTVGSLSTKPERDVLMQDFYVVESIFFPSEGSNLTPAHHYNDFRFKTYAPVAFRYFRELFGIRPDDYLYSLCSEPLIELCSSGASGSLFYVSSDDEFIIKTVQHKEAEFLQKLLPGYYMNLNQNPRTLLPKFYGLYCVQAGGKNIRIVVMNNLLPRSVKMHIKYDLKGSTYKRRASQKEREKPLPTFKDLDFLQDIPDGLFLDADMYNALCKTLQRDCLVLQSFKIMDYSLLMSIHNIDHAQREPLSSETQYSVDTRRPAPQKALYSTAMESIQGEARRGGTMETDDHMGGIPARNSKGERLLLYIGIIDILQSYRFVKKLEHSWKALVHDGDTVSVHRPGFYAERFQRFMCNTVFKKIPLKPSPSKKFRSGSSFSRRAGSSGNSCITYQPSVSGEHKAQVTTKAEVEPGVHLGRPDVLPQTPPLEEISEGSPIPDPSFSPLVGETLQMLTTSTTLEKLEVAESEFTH
UniProt P78364, sequence (P78364 whole entry, looked up): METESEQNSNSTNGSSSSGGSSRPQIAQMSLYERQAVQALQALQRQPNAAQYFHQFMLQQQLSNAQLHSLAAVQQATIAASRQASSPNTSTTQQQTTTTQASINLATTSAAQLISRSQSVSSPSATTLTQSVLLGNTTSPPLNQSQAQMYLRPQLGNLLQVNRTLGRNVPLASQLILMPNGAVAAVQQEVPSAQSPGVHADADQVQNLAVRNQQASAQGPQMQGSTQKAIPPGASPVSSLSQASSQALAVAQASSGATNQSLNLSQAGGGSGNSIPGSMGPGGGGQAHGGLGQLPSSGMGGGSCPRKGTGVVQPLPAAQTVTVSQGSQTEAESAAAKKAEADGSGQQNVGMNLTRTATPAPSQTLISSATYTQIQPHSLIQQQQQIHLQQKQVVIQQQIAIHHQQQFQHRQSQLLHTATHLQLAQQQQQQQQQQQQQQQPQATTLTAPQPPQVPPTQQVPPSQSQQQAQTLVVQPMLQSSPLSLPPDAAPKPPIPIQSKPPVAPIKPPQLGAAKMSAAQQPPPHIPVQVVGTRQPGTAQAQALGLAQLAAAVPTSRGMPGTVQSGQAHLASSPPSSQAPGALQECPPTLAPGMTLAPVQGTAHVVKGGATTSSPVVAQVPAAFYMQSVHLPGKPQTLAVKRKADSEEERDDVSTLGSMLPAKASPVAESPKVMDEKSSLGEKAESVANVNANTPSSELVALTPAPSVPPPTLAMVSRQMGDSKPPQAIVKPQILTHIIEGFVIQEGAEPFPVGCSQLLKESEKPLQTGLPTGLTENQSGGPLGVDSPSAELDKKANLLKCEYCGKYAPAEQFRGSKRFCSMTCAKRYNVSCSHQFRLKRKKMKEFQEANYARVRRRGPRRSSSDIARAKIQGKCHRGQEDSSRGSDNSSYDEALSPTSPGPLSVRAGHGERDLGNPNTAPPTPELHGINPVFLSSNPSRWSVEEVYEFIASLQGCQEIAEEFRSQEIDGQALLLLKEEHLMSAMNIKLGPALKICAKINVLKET
UniProt O60927, sequence (O60927 whole entry, looked up): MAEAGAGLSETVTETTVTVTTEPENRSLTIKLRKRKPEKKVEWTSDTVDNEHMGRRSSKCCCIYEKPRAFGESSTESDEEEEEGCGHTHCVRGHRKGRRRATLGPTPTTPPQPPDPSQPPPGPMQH
UniProt A8CG34, sequence (A8CG34 whole entry, looked up): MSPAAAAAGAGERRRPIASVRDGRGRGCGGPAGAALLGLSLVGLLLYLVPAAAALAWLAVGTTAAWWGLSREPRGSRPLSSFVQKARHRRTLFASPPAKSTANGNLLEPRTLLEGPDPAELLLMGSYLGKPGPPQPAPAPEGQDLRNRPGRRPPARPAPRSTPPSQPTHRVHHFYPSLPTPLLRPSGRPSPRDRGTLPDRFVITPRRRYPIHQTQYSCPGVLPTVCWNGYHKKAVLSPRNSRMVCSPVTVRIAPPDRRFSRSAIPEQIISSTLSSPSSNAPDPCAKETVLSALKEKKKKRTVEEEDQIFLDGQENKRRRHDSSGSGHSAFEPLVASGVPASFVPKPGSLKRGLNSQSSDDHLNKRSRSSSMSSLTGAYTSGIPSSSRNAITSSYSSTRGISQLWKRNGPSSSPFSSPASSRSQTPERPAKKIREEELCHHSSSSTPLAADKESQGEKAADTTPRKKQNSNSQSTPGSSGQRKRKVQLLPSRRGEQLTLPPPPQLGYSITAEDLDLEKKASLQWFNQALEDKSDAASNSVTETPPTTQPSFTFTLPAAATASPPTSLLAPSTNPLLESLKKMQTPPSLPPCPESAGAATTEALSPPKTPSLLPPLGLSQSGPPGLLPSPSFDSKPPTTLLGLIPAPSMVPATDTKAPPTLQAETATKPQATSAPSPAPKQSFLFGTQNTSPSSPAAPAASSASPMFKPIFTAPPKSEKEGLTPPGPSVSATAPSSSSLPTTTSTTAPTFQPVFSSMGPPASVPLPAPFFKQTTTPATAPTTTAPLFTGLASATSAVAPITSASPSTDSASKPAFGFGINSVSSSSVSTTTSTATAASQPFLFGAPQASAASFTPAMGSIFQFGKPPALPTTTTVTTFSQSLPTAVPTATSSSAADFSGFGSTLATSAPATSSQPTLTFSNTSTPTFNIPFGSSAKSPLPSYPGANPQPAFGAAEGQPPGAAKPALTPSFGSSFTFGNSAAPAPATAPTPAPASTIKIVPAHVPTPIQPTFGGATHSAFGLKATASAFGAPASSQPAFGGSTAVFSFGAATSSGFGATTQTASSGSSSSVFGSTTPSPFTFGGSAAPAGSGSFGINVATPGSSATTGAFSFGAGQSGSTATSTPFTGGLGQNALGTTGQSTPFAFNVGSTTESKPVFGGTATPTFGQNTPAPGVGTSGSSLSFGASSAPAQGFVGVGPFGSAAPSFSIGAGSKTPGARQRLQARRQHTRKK
UniProt Q96I23, sequence (Q96I23 whole entry, looked up): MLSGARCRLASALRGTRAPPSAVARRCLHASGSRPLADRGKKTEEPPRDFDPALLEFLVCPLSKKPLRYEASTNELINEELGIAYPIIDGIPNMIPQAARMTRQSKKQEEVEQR
UniProt Q9UHX1, sequence (Q9UHX1 whole entry, looked up): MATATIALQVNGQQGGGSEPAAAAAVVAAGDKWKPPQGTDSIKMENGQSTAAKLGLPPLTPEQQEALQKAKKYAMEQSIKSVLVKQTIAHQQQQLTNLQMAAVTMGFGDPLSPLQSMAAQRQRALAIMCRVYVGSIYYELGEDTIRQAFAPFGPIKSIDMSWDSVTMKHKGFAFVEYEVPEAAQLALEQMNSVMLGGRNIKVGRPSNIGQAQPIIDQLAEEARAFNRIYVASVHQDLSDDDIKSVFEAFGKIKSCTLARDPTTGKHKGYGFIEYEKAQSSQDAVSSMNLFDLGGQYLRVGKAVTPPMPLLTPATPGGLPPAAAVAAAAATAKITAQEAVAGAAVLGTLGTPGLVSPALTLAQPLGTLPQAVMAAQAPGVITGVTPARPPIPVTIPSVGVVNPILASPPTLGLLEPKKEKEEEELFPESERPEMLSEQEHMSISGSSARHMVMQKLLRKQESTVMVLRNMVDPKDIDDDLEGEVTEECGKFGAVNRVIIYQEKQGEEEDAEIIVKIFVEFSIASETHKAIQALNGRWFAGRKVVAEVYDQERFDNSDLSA

| Target | log2 fold change [1] | log2 fold change [2] | log2 fold change [3] | log2 fold change [4] | log2 fold change [5] | log2 fold change [6] | log2 fold change [7] | log2 fold change [8] | log2 fold change [9] | log2 fold change [10] | log2 fold change [11] | log2 fold change [12] | log2 fold change [13] | log2 fold change [14] | log2 fold change [15] | log2 fold change [16] | log2 fold change [17] | log2 fold change [18] | log2 fold change [19] | log2 fold change [20] |
| --- | --- | --- | --- | --- | --- | --- | --- | --- | --- | --- | --- | --- | --- | --- | --- | --- | --- | --- | --- | --- |
| PRKDC (UniProt P78527) | -0.06 | -0.114 | -0.002 | 0.033 | -0.03 | -0.022 | -0.035 | 0.012 | -0.003 | -0.032 | 0.155 | -0.026 | -0.088 | 0.298 | 0.132 | -0.03 | -0.038 | -0.146 | -0.074 |  |
| PRMT5 (UniProt O14744) | 0.318 (active) | -0.009 | 0.008 | -0.019 | 0.013 | -0.015 | -0.099 | 0 | 0.011 | -0.029 | -0.012 | 0 | -0.02 | 0.158 | 0.011 | 0.017 | -0.004 | -0.021 | -0.008 | -0.023 |
| PYURF (UniProt Q96I23) | 0.077 | 0.041 | 0.073 | 0.181 | 0.019 | 0.113 | 0.027 | 0.007 | -0.007 | 0.036 | -0.066 | 0.016 | 0.01 | 0.087 | -0.015 | -0.048 | 0.011 | 0.091 | 0.015 | -0.038 |
| PDF (UniProt Q9HBH1) | 0.01 | -0.065 | 0.083 | 0.059 | 0.011 | 0.028 | -0.293 (active) | 0.048 | -0.181 | 0.027 | -0.016 | -0.067 | 0.018 | -0.076 | -0.019 | 0.029 | 0.027 | -0.162 | 0.025 | -0.064 |
| PHKG1 isoform 2 (UniProt Q16816) | -0.057 | 0.053 | 0.929 (active) | 0.196 | -0.118 | 0.123 | -0.078 | -0.185 | 0.763 | -0.166 |  | 0.305 | -0.553 | -0.042 | 0.655 | -0.172 | 0.038 |  | 0.216 | 0.202 |
| PHGDH, A0A286YFE1 |  |  |  |  | -0.19 |  |  |  | -0.114 | -0.214 | 0.114 |  |  | 0.244 |  |  |  | -0.313 |  |  |
| PTK2B (UniProt Q14289) |  | -0.071 | 0.401 (active) | 0.315 | -0.063 | -0.048 | -0.007 | 0.093 | 0.103 | -0.075 | -0.043 |  | -0.026 | -0.034 | 0.385 (active) | 0.019 |  | 0.098 | -0.05 | -0.056 |
| PUF60 isoform 2 (UniProt Q9UHX1) | 0.223 | 0.003 | 0.264 | 0.108 |  | 0.039 | -0.12 | -0.076 | 0.038 | -0.038 | -0.003 | 0.005 | 1.05 (active) |  | -0.09 | -0.161 | -0.058 | -0.006 | -0.09 | 0.044 |
| PTK2 isoform 2 (UniProt Q05397) |  |  | 0.003 |  | 0.018 | -0.058 | -0.129 |  | 0.053 | 0.049 | 0.067 |  |  | 0.298 |  | 0.125 |  | -0.087 |  |  |
| PRADC1 (UniProt Q9BSG0) | -0.141 | 0.04 | -0.126 |  | 0.059 |  |  | 0.109 | 0.212 | -0.088 | 0.091 | 0.075 | 0.166 | -0.069 | -0.002 |  | -0.041 | -0.149 | -0.087 | -0.071 |
| PPP2CA (UniProt E7ESG8) |  |  |  |  |  |  |  | 0.139 |  |  |  |  |  |  |  |  |  |  |  | -0.034 |
| PIP5K1A (UniProt Q99755) | 0.077 | -0.043 | 0.027 |  | -0.074 |  |  | -0.121 | -0.023 | -0.117 | 0.07 | -0.168 | 0.03 | -0.043 | -0.013 |  | 0.093 | -0.062 | -0.034 | -0.024 |
| PHOSPHO2 (UniProt C9JD35) |  |  |  |  |  | 0.018 | -0.36 |  |  |  |  | 0.02 |  |  |  | 0.234 | -0.084 |  |  |  |
| POLR2F (UniProt U3KPV3) |  |  |  |  | -0.059 | 0.177 | -0.182 |  |  |  |  |  |  | 0.012 |  | 0.109 |  |  |  |  |
| PCBP2 (UniProt F8VRH0) | -0.1 | 0.067 | -0.123 |  |  |  |  | 0.231 | 0.096 | -0.148 |  | 0.023 | -0.116 |  | -0.042 |  | -0.01 |  | 0.072 | 0.045 |
| POM121C (UniProt A8CG34) | -0.089 | 0.124 | 0.069 |  |  |  |  |  | -0.076 | 0.164 | 0.19 |  | 0.007 |  | 0.051 |  |  | 0.135 | -0.091 |  |
| PDE4DIP (UniProt E9PS60) | -0.111 |  | -0.02 | 0.056 | -0.089 | -0.059 | -0.039 | 0.013 |  |  |  | -0.034 | -0.688 (active) | -0.077 | 0.233 | -0.026 | 0.075 |  | 0.147 | 0.005 |
| PPP1R11 (UniProt O60927) | 0.048 | 0.077 | 0.011 |  | -0.001 | 0.051 | -0.027 | -0.081 | -0.041 | 0.01 | -0.016 | -0.069 | 0.153 | -0.054 | -0.048 | 0.022 | -0.022 | 0.099 | -0.071 | -0.09 |
| PICALM (UniProt H0YCY1) |  |  | -0.018 |  |  |  |  |  |  |  |  |  |  |  |  |  |  |  |  |  |
| PHC1 (UniProt P78364) |  |  |  | 0.005 | 0.184 | 0.059 | -0.062 | -0.017 |  |  | -0.025 | 0.063 |  | -0.025 |  | 0.022 | -0.254 | 0 |  | -0.101 |
| PRKD3 (UniProt O94806) | -0.308 | -0.014 | -0.066 | 0.059 |  | 0.077 | 0.233 | 0.139 | 0.087 | 0.031 | 0.019 | -0.199 | -0.643 (active) |  | 0.423 | 0.092 | -0.075 | -0.086 | 0.46 | -0.051 |
